Measured values published in PubChem BioAssay (Tox21).
Results filed as inconclusive are left out. Where a call stands in place of a potency, no number is given. Values without a mark were called inactive. Activity calls are given as the source filed them. Calls come from the whole dose curve; as a rule, active = well fitted inhibition curve with a large enough effect in the signal ratio in the repeat runs (not every such curve was filed as active); inconclusive = weak or mixed curves; inactive = flat fitted curve, though single readings scatter; the % refers to the signal ratio.
Potency is the fitted concentration of half-maximal effect.

Each compound was assayed against Progesterone receptor (Homo sapiens) (UniProt P06401) (assay: qHTS assay to identify small molecule antagonists of the progesterone receptor (PR) signaling pathway (AID 1346795)). Details: PR-UAS-bla HEK293T, beta-lactamase FRET ratio, 16 h; series mostly up to 92.4 µM.
Progesterone receptor (Homo sapiens), sequence (P06401 whole entry, looked up): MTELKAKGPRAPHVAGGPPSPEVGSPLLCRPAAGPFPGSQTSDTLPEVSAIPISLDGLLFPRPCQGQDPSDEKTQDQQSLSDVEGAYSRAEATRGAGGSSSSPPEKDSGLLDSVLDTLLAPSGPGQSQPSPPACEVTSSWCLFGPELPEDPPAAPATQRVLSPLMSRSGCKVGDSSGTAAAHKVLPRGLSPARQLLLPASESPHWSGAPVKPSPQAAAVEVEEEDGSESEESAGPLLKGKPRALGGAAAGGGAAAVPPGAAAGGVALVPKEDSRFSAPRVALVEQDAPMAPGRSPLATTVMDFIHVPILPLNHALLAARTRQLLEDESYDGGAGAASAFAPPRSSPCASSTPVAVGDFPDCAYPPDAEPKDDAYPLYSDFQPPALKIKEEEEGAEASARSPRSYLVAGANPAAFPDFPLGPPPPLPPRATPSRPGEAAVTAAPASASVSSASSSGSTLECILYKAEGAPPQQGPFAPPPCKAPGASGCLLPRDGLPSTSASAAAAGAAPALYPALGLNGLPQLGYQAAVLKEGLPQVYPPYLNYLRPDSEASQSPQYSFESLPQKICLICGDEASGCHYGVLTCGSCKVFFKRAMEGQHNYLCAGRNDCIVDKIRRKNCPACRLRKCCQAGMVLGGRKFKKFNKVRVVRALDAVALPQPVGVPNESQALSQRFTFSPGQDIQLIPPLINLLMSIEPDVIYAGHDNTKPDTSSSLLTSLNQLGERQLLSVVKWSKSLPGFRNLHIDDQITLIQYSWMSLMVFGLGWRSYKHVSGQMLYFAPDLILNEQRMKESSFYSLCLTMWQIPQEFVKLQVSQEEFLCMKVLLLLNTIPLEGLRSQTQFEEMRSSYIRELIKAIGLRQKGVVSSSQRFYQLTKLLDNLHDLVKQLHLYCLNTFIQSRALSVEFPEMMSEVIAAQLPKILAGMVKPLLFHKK
Source text: National Center for Advancing Translational Sciences [NCATS]
NIH Chemical Genomics Center [NCGC]
U.S. Environmental Protection Agency [EPA]
National Institutes of Environmental Health Sciences [NIEHS]
National Toxicology Program [NTP]
U.S. Food and Drug Administration [FDA]
Progesterone receptor (PR), a nuclear hormone receptor, plays an important role in development, metabolic homeostasis and reproduction. […] Endocrine disrupting chemicals (EDCs) and their interactions with steroid hormone receptors like PR causes disruption of normal endocrine function. To identify the compounds that inhibit PR signaling, a PR-UAS-bla GripTite cell line i.e. PR-UAS-bla HEK293T (Invitrogen, Carlsbad, CA, USA) containing a beta-lactamase reporter gene under the control of an Upstream Activator Sequence (UAS) was used to screen Tox21 10K compound library.
Tox21 Assay Protocol Summary:
PR-UAS-bla HEK293T cells were dispensed at 3,000 cells/4 uL of assay medium containing 2% charcoal stripped FBS per well into black wall/clear-bottom 1536-well plates using a Multidrop Combi (ThermoFisher Scientific, Waltham, MA) dispenser. After the assay plates were incubated at a 37C and 5% CO2 for 6 hr, 23 nL of compounds dissolved in DMSO, positive controls or DMSO only was transferred to the assay plate by a Pintool station (Kalypsys, San Diego, CA), followed by addition of 1 uL (1nM as final concentration) of Promegestone (R5020) in assay medium using a BioRAPTR FRD (Flying Reagent Dispenser, Aurora Discovery, San Diego, CA). The plates were incubated at 37C and 5% CO2 for 16 hr. Then 1 uL of LiveBLAzer B/G FRET substrate was added using a FRD. After the plates were incubated at room temperature for 2 hours, fluorescence intensity was measured by an Envision plate reader (PerkinElmer, Shelton, CT).
For `O=C1c2ccccc2C(=O)c2c1ccc(O)c2O`, the Potency was “inactive”.
In the case of `O=C(C1CCCCC1)N1CC(=O)N2CCCc3ccccc3C2C1` (stereo not given), the Potency is reported as “inactive”.
For `CCN(CCCCOC(=O)c1ccc(OC)c(OC)c1)C(C)Cc1ccc(OC)cc1` (stereo not given), the Potency was “inactive”.
In the case of `O=C(OC1C[C@H]2CC[C@@H](C1)[N+]21CCCC1)C(O)(c1ccccc1)c1ccccc1` (stereo not given in full), the Potency is reported as “inactive”.
With `CC(=O)Nc1ccn(C2COC(COC(=O)c3ccccc3)O2)c(=O)n1` (stereo not given) the Potency was “inactive”.
`C[Si](C)(C)O[Si](C)(C)O[Si](C)(C)C` was tested, and the Potency was “inactive”.
With `Cc1c(Nc2ncccc2C(=O)O)cccc1C(F)(F)F` the Potency was “inactive”.
In the case of `CCCCOC(=O)C(C)Oc1ccc(Oc2ccc(C(F)(F)F)cn2)cc1` (stereo not given), the Potency is reported as “inactive”.
`CC(C)(C)NCC(O)COc1ccc(NC(=O)NC2CCCCC2)cc1` (stereo not given) was tested, and the Potency was “inactive”.
For `CC/C=C\CCO`, the Potency was “inactive”.
`Nc1ncnc2c1ncn2[C@@H]1O[C@H](CO)[C@@H](O)[C@H]1O` was tested, and the Potency was “inactive”.
In the case of `CC1(C)C(=O)NC(=O)N1CO`, the Potency is reported as “inactive”.
With `COC(=O)c1cc(Cl)ccc1[N+](=O)[O-]` the Potency was “inactive”.
In the case of `COc1cc(C)c(Cc2cnc(N)nc2N)cc1OC`, the Potency is reported as “inactive”.
In the case of `CCc1c(C)[nH]c2c1C(=O)C(CN1CCOCC1)CC2` (stereo not given), the Potency is reported as “inactive”.
With `NC(=O)c1ccccc1` the Potency was “inactive”.
For `CC(C(=O)O)c1ccc(/C=C2\CCCCC2=O)cc1` (stereo not given), the Potency was “inactive”.
For `CCCCCCC/C=C/C=O`, the Potency was “inactive”.
For `Cc1ccc(Cl)c(OCC(O)CNC(C)(C)C)c1` (stereo not given), the Potency was “inactive”.
With `Cc1c(N=C=O)cccc1N=C=O` the Potency was “inactive”.
In the case of `COc1cc(CNC(=O)CCCC/C=C/C(C)C)ccc1O`, the Potency is reported as 53 µM (active).
`Cc1ccccc1CCO` was tested, and the Potency was “inactive”.
In the case of `O=C(O)c1cccc(C(=O)O)c1C(=O)O`, the Potency is reported as “inactive”.
For `CNc1ccccc1`, the Potency was “inactive”.
With `CCc1ccc(C(=O)C(C)CN2CCCCC2)cc1` (stereo not given) the Potency was “inactive”.
In the case of `CC(Cc1ccccc1)(NC(=O)CN)c1ccccc1` (stereo not given), the Potency is reported as “inactive”.
`CC(C)C/C=C(\C=O)c1ccccc1` was tested, and the Potency was “inactive”.
`CCCCOc1ccc(N)cc1` was tested, and the Potency was “inactive”.
With `CC1(C)[C@@H]2CC[C@]3(C2)[C@@H]1C(=O)CCC3(C)C` the Potency was “inactive”.
With `COC(=O)C(C)(C)C` the Potency was “inactive”.
In the case of `CCOc1ccccc1O`, the Potency is reported as “inactive”.
In the case of `O=C(O)c1ccc2c(c1)nc(C(=O)NC1CCN(C3CC3)CC1)n2Cc1cc(-c2ccc(Cl)s2)on1`, the activity change, negative = inhibition is reported as -15.4% [at 18.9 µM].
With `CC1=C(C)C(=O)C(C(CCCCCC(=O)O)c2ccccc2)=C(C)C1=O` (stereo not given) the Potency was “inactive”.
`C/C(=C(\CCO)SS/C(CCO)=C(\C)N(C=O)Cc1cnc(C)nc1N)N(C=O)Cc1cnc(C)nc1N` was tested, and the Potency was “inactive”.
For `C=C(C)C(=O)OCCCCCCCCCCOC(=O)C(=C)C`, the Potency was “inactive”.
In the case of `Nc1ccc(F)cc1F`, the Potency is reported as “inactive”.
With `CCOCCn1c(N2CCCN(C)CC2)nc2ccccc21` the Potency was “inactive”.
For `OCCCO`, the Potency was “inactive”.
`CCCCCCCCCCCCSC#N` was tested, and the Potency was “inactive”.
With `CC(C)(C)c1cc(C=O)cc(C(C)(C)C)c1O` the Potency was “inactive”.
